The values below come from PubChem BioAssay AID1794808 (University of Kansas High Throughput Screening Laboratory, 2022).

SMILES strings stand for the structures. The whole screen tested about 210,000 compounds, of which about 520 (0.25%) were called active. The sample holds actives, similar compounds and a random draw of the others, so the mix is not that of the screen. Unmarked numbers belong to inactive results. No stated cut-off is given here; in the data, active means inhibition above about 50%; inactive means the rest.

This assay deals with Plasmodium falciparum apicoplast DNA polymerase (apPOL). The assay can be described thus: Pf-apPOL inhibitors, biochemical, fluorescence (AID 1794808). The conditions noted are these: Recombinant Pf-apPOL, molecular beacon fluorescence, 1.5 h; at 10 µM; stronger effect = higher value.
As for `CCn1cc(C(=O)NCc2cccc(C)c2)c2cccnc21`, the inhibition is -12.8%. The value for `CCCCC1(c2ccccc2)C(=O)NC(=O)NC1=O` was 81.2% (active). In the case of `Cc1nnc(SCc2nc3ccccc3c(=O)n2-c2ccccc2Cl)s1` it was 0.3%; in that of `CCC1(c2ccccc2)C(=O)NC(=O)N(C)C1=O` (stereo not given), -0.8%. For `CCC1(c2ccccc2)C(=O)NC(=O)N(C(=O)c2ccccc2I)C1=O` (stereo not given), the inhibition is -1.8%.

As usually defined, the inhibition is the change of the read-out against control, counted positive when it falls.
